Compound activity deposited in PubChem BioAssay by National Center for Advancing Translational Sciences (NCATS).
IL-1B inflam inh = qHTS for Inhibitors of Inflammasome Signaling: IL-1-beta AlphaLISA Primary Screen | THP-1 LPS/ATP IL-1B secretion, AlphaLISA, 16 h; stronger effect = lower value | AID 743279, 2014 | 360,000 tested, 4.7% active | activity change, % at 57.5 µM; in the data active = activity change below about -50%; inconclusive = mostly about -30% to -49%; also: % is scaled to controls: 0 for no effect and ±100 for the full control effect
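THP-1 cells pretreated 1 hr with compounds (up to 57.5 uM final), then stimulated with LPS (250 ng/mL final) plus ATP (1.25 mM final); secreted IL-1B measured by AlphaLISA after 16 hr, decreased signal indicating inhibition.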
TGFb SMAD3 inh = qHTS for Inhibitors of TGF-b. HepG2 CAGA-GFP TGF-b/SMAD3 reporter, GFP fluorescence, 18 h; TGF-beta stimulated, 500 pg/mL final. Potency, µM (doses to about 46.1 µM), for inactives: at the top dose activity, negative = inhibition, most hits filed as inhibitors. 410,000 tested, 1.2% active; also: potency is read from the fitted curve at half-maximal effect; % is scaled to controls: 0 for no effect and ±100 for the full control effect; nearly all actives have a fitted effect of over 65% in size
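TGF-beta reporter screen: HEPG2 CAGA-GFP, 1% FBS, 500 pg/mL TGF-beta final, 18 h; per-cell GFP summed per well; curves fitted and categorized by class.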
DT40 TDP1 no CPT = qHTS for Inhibitors of human tyrosyl-DNA phosphodiesterase 1 (TDP1): qHTS in cells in absence of CPT; DT40 Tdp1-/- hTDP1 cells, no CPT, ATP luminescence, 48 h; Potency, µM (top dose mostly 46.2 µM), inactives show top-dose activity change, negative = growth inhibition, hits mostly inhibitors; 420,000 tested, 15% active; AID 686978, 2013; also: potency is read from the fitted curve at half-maximal effect; % is scaled to controls: 0 for no effect and ±100 for the full control effect; nearly all actives have a fitted effect of over 55% in size
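No-CPT arm: Tdp1-/-;hTDP1 DT40 cells (400/well) plus compounds, incubated ≥48 hr at 37 °C. Readout CellTiter-Glo luminescence.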
DT40 TDP1 CPT = qHTS for Inhibitors of human tyrosyl-DNA phosphodiesterase 1 (TDP1): qHTS in cells in presence of CPT; Potency, µM (top dose mostly 46.2 µM), without a hit: at the top dose activity change, negative = growth inhibition, usual class: inhibitors; 420,000 tested, 12% active; chicken DT40 Tdp1-/-;hTDP1 cells + 20 nM CPT, ATP luminescence, 48 h; AID 686979, 2013; also: potency is read from the fitted curve at half-maximal effect; % is scaled to controls: 0 for no effect and ±100 for the full control effect; nearly all actives have a fitted effect of over 55% in size
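Chicken DT40 Tdp1-/- cells stably complemented with human TDP1 were seeded at 400 cells/well in medium containing 20 nM camptothecin, exposed to pin-transferred compounds, and grown at 37 °C for at least 48 hr. Viability was read as ATP luminescence.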
HepG2 viability = qHTS for Inhibitors of TGF-b: Cytotox Counterscreen. Potency, µM (highest dose often 46.1 µM), for the others: at the highest dose activity change, negative = cytotoxicity, most hits filed as cytotoxic. 410,000 tested, 0.76% active. HepG2 CAGA-GFP viability, ATP luminescence, 18 h. AID 588856, 2011; also: potency is read from the fitted curve at half-maximal effect
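CellTiter-Glo luminescence gave cytotoxicity after 18 hours at 37 degrees C. The cells were HepG2 CAGA-GFP in 1% FBS DMEM, stimulated with 500 pg/mL TGF-beta after compound addition. %Activity was normalised to no-cell wells (complete cell-killing) and DMSO (no toxicity), and curves were fitted and classified.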
ASM inhibitor = Inhibitors of Secretory Acid Sphingomyelinase (S-ASM): qHTS. Sphingomyelin phosphodiesterase (Homo sapiens), P17405. placental ASM, HMU-PC fluorogenic substrate, 60 min. Potency, µM (titrated, usually from 57.5 µM), without a hit: at the highest dose activity change, negative = inhibition, usual class: inhibitors. 340,000 tested, 0.006% active. AID 504937, 2011; also: potency is read from the fitted curve at half-maximal effect
Target sequence (P17405 47-631 limits assumed): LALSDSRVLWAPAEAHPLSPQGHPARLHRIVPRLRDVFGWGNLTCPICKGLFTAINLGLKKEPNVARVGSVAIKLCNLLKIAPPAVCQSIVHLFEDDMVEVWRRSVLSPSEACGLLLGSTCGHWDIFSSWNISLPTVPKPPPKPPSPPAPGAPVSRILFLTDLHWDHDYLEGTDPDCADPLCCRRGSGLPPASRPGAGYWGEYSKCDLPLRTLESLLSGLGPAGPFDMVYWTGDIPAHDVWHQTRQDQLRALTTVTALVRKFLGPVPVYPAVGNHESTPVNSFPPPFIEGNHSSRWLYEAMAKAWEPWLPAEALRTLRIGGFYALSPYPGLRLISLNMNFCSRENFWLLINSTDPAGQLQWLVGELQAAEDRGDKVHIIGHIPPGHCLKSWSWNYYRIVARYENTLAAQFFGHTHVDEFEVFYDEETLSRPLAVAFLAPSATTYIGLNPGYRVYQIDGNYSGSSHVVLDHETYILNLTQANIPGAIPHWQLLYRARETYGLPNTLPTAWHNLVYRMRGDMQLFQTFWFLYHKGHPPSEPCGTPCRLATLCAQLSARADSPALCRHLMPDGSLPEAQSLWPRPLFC
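HMU-PC0 cleavage (9 uM final) by human placental ASM, 60 min at 37 °C following 10 min compound exposure at RT; stopped at pH 10, fluorescence Ex 386/Em 447 nm.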
Starred values were filed as active, the others as inactive; i = inactive; ? = inconclusive; . = no result given. The list is not random: actives were taken first. Their share in the collection is about 19%. Unless noted, calls follow the shape of the dose curve; as a rule, active = well fitted curve in the direction sought with a large enough effect; inconclusive = small, poorly fitted or top-dose-only effect, or another doubt; inactive = no such curve, though single readings can be large; an effect the other way counts as inactive or inconclusive.

SMILES	IL-1B inflam inh	TGFb SMAD3 inh	DT40 TDP1 no CPT	DT40 TDP1 CPT	HepG2 viability	ASM inhibitor
COC(CNC(=O)c1ccc2c3c(onc13)-c1ccccc1C2=O)OC	-96.8*	11.2µM*	3.26µM*	2.91µM*	-95.5%	-14.4%
CCC(C(=O)Nc1cc(Cl)c(OC)cc1OC)c1ccccc1 (configuration not stated)	-1.4	-11.9%	?	?	-1.8%	-11.8%
CCC(C)n1c(C)nc2c(c1=O)c1nc3ccccc3nc1n2CCC1=CCCCC1 (configuration not stated)	-4.2	-18.0%	5.3%	-1.2%	-8.5%	2.0%
NC(=O)C1CCN(C2CC(=O)NC2=O)CC1 (configuration not stated)	23.2	2.5%	-10.3%	-15.4%	-1.5%	0.8%
CN(C)C(CNC(=O)c1ccc2ccccc2n1)c1ccccc1 (configuration not stated)	20.3	14.2%	18.4µM*	?	-13.8%	-2.8%
Cn1c(NCCN2CCCC2)nc2cc(-c3ccccc3)sc2c1=O	-26.7	26.4%	?	?	-6.7%	.
COc1cc(C(F)(F)F)c(C(=O)N(C)Cc2cc(Cl)cc(Cl)c2)cn1	15.0	?	14.6µM*	?	-1.9%	-1.5%
Cc1ccc(N(C(C)C(=O)N2CCN(Cc3ccccc3)CC2)S(C)(=O)=O)cc1 (configuration not stated)	12.7	-0.3%	?	?	-17.5%	-1.9%
Cc1nc2cc3c(=O)n(C)cnc3cc2n1Cc1ccccc1	0.0	8.9%	16.4µM*	-15.2%	3.6%	.
COc1cc(/C=C/C(=O)Nc2cccc(S(=O)(=O)NC3=NCCCCC3)c2)ccc1OCC#N	-56.1*	-6.9%	25.9µM*	?	5.5%	-5.0%
N#CCOC(=O)c1cc(S(=O)(=O)N2CCCCC2)ccc1N1CCOCC1	-7.3	3.2%	16.2%	-23.4%	-4.6%	2.6%
Oc1ccc(/C=N/NC(=S)NC2CC3CCC2C3)cc1 (configuration not stated)	-66.1*	-27.4%	?	?	-30.2%	-1.9%
O=C(NC1CCCC1)c1ccc(Cl)c(S(=O)(=O)N2CCCCC2)c1	14.4	-0.2%	?	?	-6.2%	2.7%
COc1ccc(-c2nc3ccccn3c2CN2CCN(c3ccccc3F)CC2)cc1	23.9	?	23.1µM*	?	-43.1%	-2.3%
Cc1cc(OCC(=O)N(Cc2ccco2)c2c(N)n(Cc3ccccc3)c(=O)[nH]c2=O)ccc1Cl	-23.0	?	?	25.9µM*	-32.5%	7.6%
COc1ccc(-n2nnnc2SCC(=O)Nc2cccc(O)c2)cc1	18.4	?	?	-22.5%	1.7%	-2.6%
Cc1ccc(NC(=O)CCCc2nc3ccccc3s2)c(O)c1	94.9	-27.4%	-16.0%	-22.4%	-22.8%	-0.9%
Cc1ccc(NC(=O)c2ncn(CCCNCC3CCCCC3)n2)cc1C	?	-19.8%	20.6µM*	?	-63.6%	.
CCCCN(C)CCCNC(=O)C1CCN(S(=O)(=O)CC)CC1	.	0.0%	3.2%	-6.0%	-1.6%	.
COc1ccc(NC(=O)CNc2ccccc2N2CCCC2=O)cc1S(=O)(=O)N1CCOCC1	6.3	4.4%	4.8%	-0.8%	5.6%	-1.1%
Cn1c2ccccc2c(=O)c2cc(C#CC3(O)CCCCC3)ccc21	-52.6*	6.7%	?	16.4µM*	-25.6%	i
Cc1ccc2c(c1)c1c(c(=O)n(Cc3ccccc3)c(=O)n1CC(=O)Nc1ccccc1F)n2C	.	0.3%	?	-5.1%	0.4%	.
O=C(NCc1ccncc1)c1cccc(S(=O)(=O)Nc2ccc(SC(F)F)cc2)c1	0.3	-13.2%	?	-16.7%	7.2%	-1.1%
CCOC(=O)C1=C(COC(=O)c2ccc([N+](=O)[O-])s2)NC(=O)NC1C (configuration not stated)	41.6	11.2µM*	?	?	-121.6%	-5.2%
COc1ccc(S(=O)(=O)N(C)C)cc1NC(=O)COC(=O)C1CC1	0.0	11.8%	10.6%	1.1%	3.5%	5.9%
SMILES	IL-1B inflam inh	TGFb SMAD3 inh	DT40 TDP1 no CPT	DT40 TDP1 CPT	HepG2 viability	ASM inhibitor
CCN(CC)c1nc2ccccc2n(Cc2cccc(OC)c2)c1=O	-1.2	-2.6%	-16.0%	-15.4%	2.1%	-10.1%
CCOc1ccccc1C(=O)Nc1ccc(C(=O)c2ccccc2)cc1	-2.3	-3.5%	?	23.1µM*	-2.3%	-7.6%
COC(=O)C1=C(C)N(Cc2ccccc2)C(=NCc2cc(OC)c(OC)c(OC)c2)N[C@H]1c1ccc(Br)cc1	?	?	18.4µM*	13µM*	-116.1%	-0.7%
OC(c1ccc2c(c1)OCO2)c1ncc(-c2cccc(C(F)(F)F)c2)[nH]1 (configuration not stated)	?	-2.3%	8.2µM*	-35.1%	5.3%	.
Cc1ccc(CCNC(=O)CCn2nc(-c3ccc(Cl)cc3)ccc2=O)cc1	.	-14.0%	23.1µM*	?	-28.1%	.
CN(C)S(=O)(=O)c1ccc2c(c1)C(=NO)c1cc(S(=O)(=O)N(C)C)ccc1-2	8.5	-10.9%	8.2µM*	?	-12.8%	25.3%
Cc1ccc(C(=O)c2cn(Cc3ccccc3)c3ccccc3c2=O)cc1	.	-15.7%	20.6µM*	23.1µM*	-48.8%	.
Cc1ccc(S(=O)c2snnc2C)cc1 (configuration not stated)	-17.9	8.5%	-10.4%	-4.7%	-0.8%	-2.1%
CC1CCCN(C(=O)c2sc3cc([N+](=O)[O-])ccc3c2Cl)C1 (configuration not stated)	-17.7	?	16.4µM*	25.9µM*	-14.3%	-5.2%
CCOc1ccccc1C(=O)Nc1ccc(NC(=O)c2ccccc2)cc1	4.7	0.5%	-8.6%	-12.5%	-0.9%	1.7%
Cc1c(C(=O)NC2CC2)oc2ccc(S(=O)(=O)N3CCCCCC3)cc12	7.1	3.8%	?	?	-17.4%	0.0%
COc1ccc(CN2C=C3C(=O)C(C)(OC(=O)C4CCCC4)C(=O)C=C3C=C2c2ccsc2)cc1 (configuration not stated)	-3.5	-4.8%	11.6µM*	?	-13.3%	1.7%
Cc1ccccc1OCCC(=O)N(Cc1ccccc1)c1c(N)n(Cc2ccccc2)c(=O)[nH]c1=O	-3.0	-25.3%	-9.7%	?	-16.9%	3.4%
